# Experimental data taken from PubChem BioAssay AID540364 (The Scripps Research Institute Molecular Screening Center, 2011).
# The campaign covered roughly 360,000 compounds. About 2,000 (0.56%) were called active.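 How the source made its calls: active means activation above the average of all compounds screened plus 3 SD, cutoff fixed separately per campaign (cut at about 7.5% in these data); inactive means the rest.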 Shown is part of a subset that was picked to be rich in actives.
# Test: FXN promoter activators, primary screen, cell-based, luciferase luminescence, HEK293 lucGAA850 (AID 540364);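 further: 0% = DMSO wells and 100% = 10 µM SAHA wells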
# Conditions: HEK293 lucGAA850 FXN promoter luciferase reporter, 24 h; at 6 µM; stronger effect = higher value; percent of 10 µM SAHA response
row,SMILES,activation
1,Cc1cc(=O)oc2c3c(cc(OCC(=O)NCC(O)c4ccccc4)c12)OC(C)(C)CC3 (centres undefined),1.51% (inactive)
2,COc1cc(NC(=S)NCCSc2ccc(C)cc2)cc(OC)c1,0.45% (inactive)
3,O=C(c1cc(-c2ccc(Cl)cc2)on1)N1CCN(c2ccccc2)CC1,3.73% (inactive)
4,Cn1c(=O)n(C)c(=O)n(CC(=O)N2CCCCC2)c1=O,-1.79% (inactive)
5,NC(c1csc(NC(=O)Nc2ccccc2Oc2ccccc2)n1)c1ccccc1Cl (centres undefined),-1.81% (inactive)
6,O=C(Nc1nnc(S(=O)(=O)N2CCCCCC2)s1)c1cccc(Br)c1,11% (active)
7,CCCCc1ccc(S(=O)(=O)NC(=O)C2(C)CCN2C(=O)c2c(C)noc2C)cc1 (centres undefined),1.5% (inactive)
8,CC1CCC2(CC1)NC(=O)N(Cc1nnc(-c3cccs3)o1)C2=O (centres undefined),1.39% (inactive)
9,CO[C@H]1[C@@H]2C=CO[C@@H](O[C@H]3O[C@@H](CO)[C@H](O)[C@@H](O)[C@@H]3O)[C@@H]2[C@@]2(CO)O[C@@H]12,-1.13% (inactive)
10,CCN(CCN(C)C)C(=O)c1ccc2nc(C)c(N(C)C(=O)CCc3ccccc3)n2c1,0.72% (inactive)
11,CCN1C(=NCCc2cccnc2)N[C@@H](c2ccccc2)[C@H](C(=O)OC)[C@H]1C,1.66% (inactive)
12,O=C1N=C(N2CCCC2)S/C1=C\c1cccc(Br)c1,8.18% (active)
13,CC(C)CN(C(=O)CSc1nncn1C)C1CCS(=O)(=O)C1 (centres undefined),0.57% (inactive)
14,COc1ccc(S(=O)(=O)N(C)C)cc1NC(=O)CSc1ncccn1,2.15% (inactive)
15,Cc1ccc2cc(/C=N/NC(=O)[C@@H]3CCCN3)c(Cl)nc2c1,0.79% (inactive)
16,COC(=O)c1ccc(NC(=O)CSc2nc(N)c(NC(=O)c3ccc(Br)o3)c(=O)[nH]2)cc1,1.31% (inactive)
17,O=C(Nc1ccc(Cl)cn1)c1ccccc1-c1ccccc1,0.22% (inactive)
18,Cn1cc(S(=O)(=O)Nc2ccc(Cl)cc2Cl)c(=O)n(C)c1=O,1.45% (inactive)
19,Cc1ccn2c(-c3csc(Nc4ccc(C(=O)O)cc4)n3)c(C)nc2c1,1.81% (inactive)
20,CC(C)[C@H](NC(=O)c1ccc(F)cc1)C(=O)OCC(=O)NC(=O)c1cccn1C,0.53% (inactive)
21,COc1ccc(NC(=O)CSc2nc(SC)ns2)c(OC)c1,7.6% (active)
22,Cc1nn(CC(=O)Nc2ccc3c(c2)nc(CN2CCCCC2)n3C)c(=O)c2ccccc12,-1.92% (inactive)
23,CCc1c(N=O)c(-c2ccccc2)n(O)[n+]1[O-],3.14% (inactive)
24,CC(C)Oc1ccc(C(CC(=O)N2CCOCC2)C(C)C)cc1 (centres undefined),2.86% (inactive)

row,SMILES,activation
1,CCc1c(-c2ccccc2)nc(N)c(C#N)c1-c1cccs1,3.81% (inactive)
2,COc1ccc(NC(=O)CC2C(=O)OCC3CCCCN32)cc1Cl (centres undefined),3.58% (inactive)
3,CC(C)c1cc(C(=O)O)n[nH]1,-1.31% (inactive)
4,Cc1ccc(OCC(=O)Nc2ccc(-c3nnc(-c4ccco4)o3)cc2)cc1,9.76% (active)
5,COC(=O)[C@@]1(C)[C@H]2C(=O)N(Cc3ccccc3)C(=O)[C@H]2[C@H]2CN=C(SCC3CC3)N21,15.7% (active)
6,Cc1nnc(Sc2nc3c(c(=O)[nH]c(=O)n3C)n2Cc2ccccc2)s1,21.3% (active)
7,Cc1ccc2[nH]c(=O)c(COC(=O)c3ccccn3)cc2c1,-0.35% (inactive)
8,O=C(NCCCn1ccnc1)c1cc(Br)c(Br)s1,1.52% (inactive)
9,c1ccc(-c2c[nH]c(-c3ccccc3)c2)cc1,1.7% (inactive)
10,Cn1c(CCN2CCCCCC2)nc2cc(NC(=O)Nc3ccccc3)ccc21,10.5% (active)
11,O=C1CCN(C(=O)Nc2ccccc2)N1,-0.46% (inactive)
12,COc1ccc(CN2C(=O)CN=C2Nc2ccc(C)cc2C)cc1,2.67% (inactive)
13,O=C(NCc1ccco1)c1cc2sccc2n1Cc1ccc(F)cc1,0.82% (inactive)
14,CSc1nc(N)c(C#N)c(-c2ccccc2Cl)c1C#N,16.1% (active)
15,O=C(CSc1nc2[nH]c(=O)[nH]c(=O)c2s1)Nc1cccc(F)c1,-0.65% (inactive)
16,CN1CCCc2cc(C#N)c(=O)[nH]c21,-0.22% (inactive)
17,CCN1C[C@@H]2[C@@H]3C(=O)N(Cc4ccccc4)C(=O)[C@@H]3[C@](Cc3ccccc3)(C(=O)OC)N2C1=NC1CCCCC1,0.85% (inactive)
18,Cc1ccc(-c2c3c(=O)n(C)c(=O)n(C)c3cn2-c2ccccc2O)cc1,-0.62% (inactive)
19,COC(=O)c1ccc(NC(=O)C23CC4CC(C2)CC(n2cnc(Cl)n2)(C4)C3)cc1,2.12% (inactive)
20,COc1cc(OC)cc(-c2c(-c3cccs3)c3cc(-c4ccc(OC)cc4F)ccc3n2C)c1,0.9% (inactive)
21,CC1(C(=O)NS(=O)(=O)c2ccccc2Cl)CCN1C(=O)c1cccc(F)c1 (centres undefined),1.46% (inactive)
22,CC(=O)Oc1ccc(OC(C)=O)c2c1C1C=CC2CC1,0.61% (inactive)
23,CCN(CC)C(=O)CSc1nnc(CNc2ccc(F)cc2)n1Cc1ccco1,-2.98% (inactive)
24,O=C(O)c1ccccc1N=N/C(=N/Nc1cc(S(=O)(=O)O)ccc1O)c1ccccc1,-1.25% (inactive)

row,SMILES,activation
1,C[C@H](CO)N1C[C@H](C)[C@@H](CN(C)C(=O)c2cccc(F)c2)Oc2cc(-c3cncnc3)ccc2S1(=O)=O,0.78% (inactive)
2,COc1ccc(-c2nnc(SCC(=O)c3cccs3)o2)c(OC)c1,7.8% (active)
3,CCCn1nnc2sc3c(c2c1=O)CCC(C)C3 (centres undefined),4.15% (inactive)
4,CCOC(=O)C1Cn2c(nc3c(c2=O)C(C)(CC)Cc2ccccc2-3)S1 (centres undefined),1.17% (inactive)
5,CCC(=O)NC(=Nc1nc2ccccc2s1)NC(=O)CC,8.95% (active)
6,CN1CCc2nc(SC(C(=O)O)c3ccccc3)c(C#N)c(-c3cccs3)c2C1 (centres undefined),1.01% (inactive)
7,Cn1nnnc1SCc1cc(=O)[nH]c2ccccc12,0.27% (inactive)
8,CCOCCCNC(=O)C(NC(=O)CNC(=O)c1ccccc1)c1ccc(C)cc1 (centres undefined),1.83% (inactive)
9,CCN(C[C@H]1N[C@@](CC)(C(=O)OC)[C@H]2C(=O)N(Cc3ccccc3)C(=O)[C@@H]12)S(=O)(=O)c1ccccc1,3.23% (inactive)
10,O=C(Nc1nnc(S(=O)(=O)N2CCOCC2)s1)c1cccc(Br)c1,3.61% (inactive)
11,Clc1ccc(-c2nnc(-c3ccccc3)nc2N2CCSCC2)cc1,-1.26% (inactive)
12,Cc1c(C(C)(C)O)[nH]c2ccc(C#N)cc12,2.02% (inactive)
13,CCOc1ccc(Nc2oc(Cc3ccccc3)nc2C#N)cc1,7.76% (active)
14,COc1cccc(Nc2nc(N)c([N+](=O)[O-])c(NCc3ccco3)n2)c1,12.7% (active)
15,Cc1ccc(C2Nc3cccc4cccc(c34)N2)cc1,14.9% (active)
16,Cc1ccc(Sc2ccc(NC(=O)c3ccc(F)cc3)cc2C#N)cc1,-1.85% (inactive)
17,CC(Oc1ccccc1)C(=O)NN1Cc2ccccc2C1=N (centres undefined),2.03% (inactive)
18,Cc1cc(OCc2cc(C(=O)NCc3cc(C(C)C)no3)no2)cc(C)c1Cl,8.34% (active)
19,CC(C)c1ccc(S(=O)(=O)N2CCC3(CC2)OCCO3)cc1,-0.76% (inactive)
20,CC(=O)N1CCN(c2ccc(NCc3ccc(C(C)C)cc3)cc2)CC1,-1.92% (inactive)
21,CCOC(=O)C1CCN(c2ncnc3c2c(-c2ccccc2)cn3-c2ccc(C)cc2)CC1,0.35% (inactive)
22,CSc1nc2c(c(=O)[nH]1)C(c1cccc(Cl)c1Cl)CC(=O)N2 (centres undefined),-1.23% (inactive)
23,CCOc1cc(/C=N/Nc2cc(C)nc3ccc(C)cc23)ccc1O,-0.68% (inactive)
24,CCOC(=O)c1ccc(-c2ccc3ncnc(N(C)Cc4sccc4C)c3c2)o1,4.4% (inactive)

row,SMILES,activation
1,CCN(C(=O)COC(=O)C1CCN(S(=O)(=O)c2ccc(C)c(C)c2)CC1)C1CCS(=O)(=O)C1 (centres undefined),0.06% (inactive)
2,CN(C)c1ccc(NC(=S)N(CCc2ccccc2)C2CC(=O)N(c3c(Cl)cccc3Cl)C2=O)cc1 (centres undefined),0.24% (inactive)
3,CCCCc1nc2c(=O)[nH]c3ccccc3c2o1,3.48% (inactive)
4,CC1(c2ccc(Cl)cc2Cl)NC(=O)N(CC(=O)Nc2cccnc2Cl)C1=O (centres undefined),0.61% (inactive)
5,CCC(c1nnnn1Cc1ccccc1)N(Cc1cc2cc(OC)ccc2[nH]c1=O)CC1CCCO1 (centres undefined),5.86% (inactive)
6,Cc1ccc(C(=O)NNC(=O)c2cc3cc4ccccc4nc3s2)cc1,-0.4% (inactive)
7,COc1ccc(NC(=S)SC)cc1OC,0.31% (inactive)
8,COc1ccc(-n2cc(-c3ccccc3)c3c(=S)nc[nH]c32)cc1,8.54% (active)
9,Cc1ccc(-c2nc3ccccc3[nH]c2=O)cc1,8.59% (active)
10,O=C(/C=C/Nc1ccccc1)c1cnc(-c2ccccc2)s1,-1.96% (inactive)
11,O=S(=O)(c1ccc(Sc2nnc3ccccn23)nc1)N1CCOCC1,-1.38% (inactive)
12,O=C1C=C(c2ccnc3cc(Cl)ccc23)C[C@@H](c2ccc3c(c2)OCO3)C1,-1.07% (inactive)
13,O=C(NCc1ccco1)/C(=C/c1ccco1)NC(=O)c1ccccc1,1.61% (inactive)
14,CCCCCCCCCCCCN1[C@@H](CC(C)=O)c2cc(F)cc(F)c2S1(=O)=O,0.59% (inactive)
15,Cc1ccc2nsnc2c1NC(=O)c1ccccc1[N+](=O)[O-],3.24% (inactive)
16,COCCn1c(=NC(=O)c2ccccc2[N+](=O)[O-])sc2cc(S(C)(=O)=O)ccc21,8.06% (active)
17,O=C1CS(=O)CN1c1ccc(Oc2ccccc2)cc1 (centres undefined),0.15% (inactive)
18,Fc1ccc2nc(Nc3nc4c(s3)CCCC4)sc2c1,5.51% (inactive)
19,CCOc1cc2[nH]c(=O)n(CCC(=O)NCc3ccc(OC)cc3)c(=O)c2cc1OCC,0.9% (inactive)
20,Cc1cccnc1CC(C)NC(=O)c1cc(COc2cncc(Cl)c2)on1 (centres undefined),3.48% (inactive)
21,CCOc1cccc2cc(C(=O)OCC(=O)Nc3c(C)cccc3CC)c(=O)oc12,1.17% (inactive)
22,COc1ccccc1CNC(=O)c1ccc(N(C)S(=O)(=O)c2ccc(C)cc2)cc1,0.45% (inactive)
